TDP1 cell CPT: growth inhibition of DT40 Tdp1-/-;hTDP1 cells with camptothecin (screen for TDP1 inhibitors); chicken DT40 Tdp1-/-;hTDP1 cells + 20 nM CPT, ATP luminescence, 48 h; AID 686979; Potency, µM (doses to about 46.2 µM), usual class: inhibitors; actives 12% (n = 420,000); also: nearly all actives have a fitted effect of over 55% in size
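Chicken DT40 Tdp1-/- cells stably complemented with human TDP1 were seeded at 400 cells/well in medium containing 20 nM camptothecin, exposed to pin-transferred compounds, and grown at 37 °C for at least 48 hr. Viability was read as ATP luminescence.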
DT40 TDP1 no CPT: qHTS for Inhibitors of human tyrosyl-DNA phosphodiesterase 1 (TDP1): qHTS in cells in absence of CPT; Potency, µM (series often up to 46.2 µM), actives largely listed as inhibitors; DT40 Tdp1-/- hTDP1 cells, no CPT, ATP luminescence, 48 h; actives 15% (n = 420,000); AID 686978, 2013; also: nearly all actives have a fitted effect of over 55% in size
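No-CPT arm: Tdp1-/-;hTDP1 DT40 cells (400/well) plus compounds, incubated ≥48 hr at 37 °C. Readout CellTiter-Glo luminescence.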
IL-1B inflam inh: blocks inflammasome-driven IL-1 beta release; activity change, % at 57.5 µM; THP-1 LPS/ATP IL-1B secretion, AlphaLISA, 16 h; hits give low values; actives 4.7% (n = 360,000); in the data active = activity change below about -50%; inconclusive = mostly about -30% to -49%
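Secreted IL-1B measured by AlphaLISA bead assay after 16 h compound exposure of THP-1 cells; compounds (final up to 57.5 uM) added 1 h before LPS (250 ng/mL) and ATP (1.25 mM) stimulation; lower signal means less secretion.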
HT1080 IDH1KD tx: kills HT-1080 cells with IDH1 knockdown. Potency, µM (titrated, usually from 46.1 µM), hits mostly cytotoxic. actives 2% (n = 360,000). HT-1080 IDH1 knockdown viability, ATP luminescence, 48 h. AID 686971
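% activity derives from luminescence (CellTiter-Glo), normalised to DMSO and no-cell wells. HT-1080-IDH1KD cells, 750/well, had 48 h compound exposure at 37 °C.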
12-LOX inh: inhibitors of human 12S-lipoxygenase ALOX12; purified 12hLO, xylenol orange hydroperoxide absorbance; actives 1.1% (n = 580,000); Potency, µM (highest dose often 108 µM), hits mostly inhibitors; P18054; AID 1671190
Target sequence (P18054 whole entry, looked up): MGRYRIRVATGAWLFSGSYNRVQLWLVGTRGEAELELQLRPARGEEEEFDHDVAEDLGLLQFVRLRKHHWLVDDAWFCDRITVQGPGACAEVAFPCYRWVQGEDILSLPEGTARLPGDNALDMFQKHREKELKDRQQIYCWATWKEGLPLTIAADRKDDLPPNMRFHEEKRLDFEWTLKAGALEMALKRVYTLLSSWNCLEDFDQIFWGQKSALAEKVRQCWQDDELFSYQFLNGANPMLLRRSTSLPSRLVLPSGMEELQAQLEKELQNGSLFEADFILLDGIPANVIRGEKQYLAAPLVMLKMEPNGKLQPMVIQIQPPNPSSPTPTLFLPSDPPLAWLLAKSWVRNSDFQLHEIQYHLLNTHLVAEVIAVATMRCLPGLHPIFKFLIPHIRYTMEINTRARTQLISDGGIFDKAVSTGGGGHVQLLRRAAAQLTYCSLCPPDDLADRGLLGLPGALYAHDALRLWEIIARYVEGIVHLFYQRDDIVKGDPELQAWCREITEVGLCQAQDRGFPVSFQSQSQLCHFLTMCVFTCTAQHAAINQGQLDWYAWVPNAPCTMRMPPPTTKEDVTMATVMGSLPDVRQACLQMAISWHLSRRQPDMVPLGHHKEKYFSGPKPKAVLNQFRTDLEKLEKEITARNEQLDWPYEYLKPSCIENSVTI
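Purified human 12hLO (150 nM final) in 25 mM Hepes, 0.01% Triton X-100, pH 7.0 was preincubated 15 min at room temperature with compound. Then 40 uM arachidonic acid was added, 30 min. Hydroperoxide was read by Fe-XO absorbance ratio 573/405 nm.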
HT1080NT lethal: kills 2HG-producing HT-1080-NT fibrosarcoma cells. HT-1080-NT fibrosarcoma viability, CellTiter-Glo ATP luminescence, 48 h. Potency, µM (top dose mostly 46.1 µM), actives largely listed as cytotoxic. actives 1.6% (n = 360,000). AID 686970;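 also: NT is the 2HG producing partner of a matched IDH1 knockdown line; nearly all actives have a fitted effect of over 55% in size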
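Compounds were tested in concentration-response format on HT-1080-NT cells for 48 hours at 37 degrees C. Cell viability came from CellTiter-Glo luminescence; curves were classified by r2, response magnitude and activity.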
Each line names hits and unclear results; the compound was inactive in the other large screens. Shown is part of a subset that was picked to be rich in hits. Unless noted, calls follow the shape of the dose curve; as a rule, active = well fitted curve in the direction sought with a large enough effect; inconclusive = small, poorly fitted or top-dose-only effect, or another doubt; inactive = no such curve, though single readings can be large; an effect the other way counts as inactive or inconclusive.

C=CCN(C)C(=O)C[C@@H]1c2nc(NC(=O)c3c(F)cccc3F)sc2C[C@@H]2[C@](C)(CO)[C@H](O)CC[C@]21C	none (no result: TDP1 cell CPT, DT40 TDP1 no CPT, IL-1B inflam inh, HT1080 IDH1KD tx, HT1080NT lethal)
COc1ccccc1CNc1nc(NCc2ccccc2)nc2ccsc12	TDP1 cell CPT 23µM, DT40 TDP1 no CPT 15µM, IL-1B inflam inh -100, HT1080 IDH1KD tx 18µM, 12-LOX inh inconclusive, HT1080NT lethal 26µM
CCCN1CCc2c(sc(NC(=S)NC(=O)c3ccccc3)c2C#N)C1	TDP1 cell CPT 21µM, DT40 TDP1 no CPT inconclusive, 12-LOX inh inconclusive
COc1ccc(CC(=O)Oc2ccc(Br)cc2Cl)cc1	none (no result: TDP1 cell CPT, DT40 TDP1 no CPT, IL-1B inflam inh, HT1080 IDH1KD tx, HT1080NT lethal)
COc1ccccc1C(OC(=O)c1cccs1)C(=O)NCc1ccco1 (stereo unspecified)	TDP1 cell CPT 18µM, DT40 TDP1 no CPT inconclusive
Nc1nccc(/C=C/c2c(F)cccc2Cl)n1	IL-1B inflam inh -85.1
CCCCCCSc1nc2c(c(=O)[nH]c(=O)n2C)n1CC(O)COc1ccc(Cl)cc1 (stereo unspecified)	none (no result: TDP1 cell CPT, DT40 TDP1 no CPT, IL-1B inflam inh, HT1080 IDH1KD tx, HT1080NT lethal)
Cc1cc(C)c(OCC(=O)Nc2ccccn2)c([N+](=O)[O-])c1	none
Cn1c(Cn2cccn2)nnc1C1CCN(C(=O)N2CCOCC2)CC1	none (no result: TDP1 cell CPT, DT40 TDP1 no CPT, IL-1B inflam inh, HT1080 IDH1KD tx, HT1080NT lethal)
O=C(Nc1cccc(Cl)c1)c1nc[nH]c1C(=O)Nc1ccccc1F	TDP1 cell CPT 4.11µM, DT40 TDP1 no CPT 7.31µM
Cc1cccc(CN2CCN([C@H]3CS(=O)(=O)N[C@@H]3COCc3ccccc3)CC2)c1	TDP1 cell CPT 18µM, DT40 TDP1 no CPT 16µM
Cc1cccc(NC(=O)c2ccc(F)c(S(=O)(=O)N3CCC4(CC3)OCCO4)c2)c1	TDP1 cell CPT inconclusive, DT40 TDP1 no CPT inconclusive
CC(=O)N(Cc1cccs1)Cc1cc2ccc(C)c(C)c2nc1Cl	TDP1 cell CPT 18µM, DT40 TDP1 no CPT 21µM
CCCC(=O)NC(C)C(c1cccs1)N1CCN(C)CC1 (stereo unspecified)	none
C[C@@H](NC(=O)C1=C[C@@H](NC(=O)c2cccs2)[C@@H](O)[C@H](O)C1)C(N)=O	none (no result: TDP1 cell CPT, DT40 TDP1 no CPT, IL-1B inflam inh, HT1080 IDH1KD tx, HT1080NT lethal)
COc1ccc(CC(=O)NCC2CCCN(Cc3ccc(OC(F)(F)F)cc3)C2)cc1 (stereo unspecified)	DT40 TDP1 no CPT 18µM, HT1080NT lethal inconclusive
COc1ccc(-c2cc(N3CCC(NC(=O)Cc4ccsc4)CC3)n[nH]2)cc1	none (no result: TDP1 cell CPT, DT40 TDP1 no CPT, IL-1B inflam inh, HT1080 IDH1KD tx, HT1080NT lethal)
COC(=O)CNC(=O)N1CCC(N2CC3CC(C2)[C@H]2CCCC(=O)N2C3)CC1 (stereo partly specified)	none (no result: TDP1 cell CPT, DT40 TDP1 no CPT, IL-1B inflam inh, HT1080 IDH1KD tx, HT1080NT lethal)
Cc1ccc(CNC(=O)C2(C)CCN2C(=O)Cc2ccc(C(C)(C)C)cc2)cc1 (stereo unspecified)	TDP1 cell CPT 16µM, DT40 TDP1 no CPT 18µM, HT1080 IDH1KD tx inconclusive, 12-LOX inh inconclusive, HT1080NT lethal inconclusive
O=C(NC1CCCCC1)N1CCC(c2noc(-c3cccnc3)n2)C1 (stereo unspecified)	none (no result: TDP1 cell CPT, DT40 TDP1 no CPT, IL-1B inflam inh, HT1080 IDH1KD tx, HT1080NT lethal)
O=C(O)Cn1ccc2cc(OCC3CCN(C(=O)C4CCCC4)CC3)cnc21	none (no result: TDP1 cell CPT, DT40 TDP1 no CPT, IL-1B inflam inh, HT1080 IDH1KD tx, HT1080NT lethal)
S=C(NCCc1ccccc1)N1CCC2CC1c1c(Cl)cccc12 (stereo unspecified)	TDP1 cell CPT inconclusive, DT40 TDP1 no CPT 16µM, 12-LOX inh inconclusive
Cn1nc(C(=O)N2CC[C@H]3C(=O)NCCCCCCN(Cc4ccncc4)[C@@H]3C2)c2ccccc21	none (no result: TDP1 cell CPT, DT40 TDP1 no CPT, IL-1B inflam inh, HT1080 IDH1KD tx, HT1080NT lethal)
COc1ccc(-n2ncc3c(SCC(=O)N4CCN(c5ccccc5OC)CC4)ncnc32)cc1	TDP1 cell CPT inconclusive, DT40 TDP1 no CPT 21µM
Cc1nc(-c2ccccc2)sc1-c1nc(-c2ccncc2)ncc1S(=O)(=O)c1ccccc1	TDP1 cell CPT inconclusive, DT40 TDP1 no CPT inconclusive, IL-1B inflam inh -54
CCc1cc2c(=O)c(-c3nc4ccccc4n3C)c(C)oc2c(CN2CCN(CCO)CC2)c1O	TDP1 cell CPT 16µM, DT40 TDP1 no CPT inconclusive, HT1080NT lethal inconclusive
CC(C)CCN(C(=O)CCSc1ccc(F)cc1)c1c(N)n(Cc2ccccc2)c(=O)[nH]c1=O	TDP1 cell CPT inconclusive, DT40 TDP1 no CPT inconclusive
